Seed-corrected z-score data for 66 sequences are collected here from PubChem BioAssay AID1159506 (National Center for Advancing Translational Sciences (NCATS), 2015).

The full ranking holds about 59,000 sequences; the median of the read-out is about -0.00055, and the lowest 2% start at about -2. This is one part of a sample in which the lowest values are shown more often than they occur.

The nature of the test: Identification of proteins required for the processing of the EWS-FLI1 nascent transcript.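 Note: robust z of luciferase light less the median z of siRNAs with the same seed.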 The settings on record: TC32 Ewing sarcoma NR0B1-luc vs CMV-luc (EWS-FLI1 target promoter against control promoter), 48 h; screened at 20 nM (by protocol). A digest of the protocol: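 Genome-wide siRNA screen (Ambion v4.1, three siRNAs per gene, 20 nM final, RNAiMax) in Ewing sarcoma TC32 cells carrying NR0B1-promoter or CMV-promoter luciferase; OneGlo luciferase read 48 h post-transfection. Data normalized, z-score-MAD transformed and seed-adjusted.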
AAUGUUGUCAUAGCCGAUG against PSTPIP2 gave a seed-corrected z-score of -0.92. The sequence UCGGCAAUAAUCUCGGCCU against HNRNPA0 returned a seed-corrected z-score of 0.556. For UAUAUUGCUCGGUCAAGUC against RBM4 the value was -0.89. The same measure for AAUCUCACAGGUGAAGUGG against OR2S2: -0.14; for AAAUGAUUUAUAUCCCUGG against ABCC6P1: -14.5. The same measure for AAAGGUCCCAGAGUACAUG against SLC25A20: 0.174; for UUCGGUUCAUGACAAAUAC against SLC35F5: 0.354. In turn, AAAUCCUCCAAACAUGUGC against ZNRF2 came in with a seed-corrected z-score of -0.0777.

Take AAACGUUUGGAGCCUCUUG against NOXO1: the seed-corrected z-score is -2.35. For AUAGGGAACAGGAUAGCCC against C1orf74 the value was 1.41; for UAGAUCUUUCCUCUGGUGG against FAM132B, -0.705. UGAACCGAGACUGUGGCAC against SERF1B displayed a seed-corrected z-score of -0.313. For UCCUUCUUGAGCAGGUUCU against SOX14, the seed-corrected z-score is -0.364. The same measure for AUUGUUGUCCAUAAUAGGC against IKZF2: -0.0322; for UGACUAUUAAGAUAUGAAG against ZNF121: -2.14. The same measure for UUCUUUACAACUAUCCGAG against FBXO5: 2.48; for UUGCCUAUCAGUAGCAGUU against RAB3D: -2.07; for UGAUUGGAAAGCUUGUUCU against ME3: 0.0737. The same measure for UCGCUGAUGAGGAUCUUCC against KCNA10: -0.144. With UAUACAAUGAGGCAGCUGA against ISCA1P1, the seed-corrected z-score came to 0.235. In turn, UCUGGUGGGACUGGUGUUG against ZNF574 returned a seed-corrected z-score of -3.85. UUUCUGAUCAUCUUGGUCC against SAFB came in with a seed-corrected z-score of -0.16. The same measure for UUCUGGAUCCCAAAUAGUG against ARHGAP19: 0.0206; for AUCGAUAUAAACUGCUUCC against PDE1A: -2.44. The same measure for UUUAUUCUAAACACGUACU against RHBDD3: -0.246. For UUAAGUUGAUCUGUACUGC against FAM117B the value was -0.0872; for AUCCAGUUCACGUAGGCAG against TPSG1, -2.87. UAUACACCAAUGUCGGUCC against KDM5A came in with a seed-corrected z-score of 0.142.

For UCCCUUCACAAAGAAAGAG against TLDC2, the seed-corrected z-score is 0.201. The same measure for UCUCCUAUAGGACCUGUGC against MGAM: -0.17. Take UCAAUUUUGAGUCCAUUGG against ANKRD46: the seed-corrected z-score was 0.911. As for UGCUCUGUAAUCACGGGCU against WARSP1, the seed-corrected z-score is -1.94. For “UAUUUCACAACAGGCACCG against MYO1C” the value was -2.29. The same measure for UAGGAACCAGAAAUAAUCC against ATP8A2: -0.455; for AGAUCUACUAGUUCUUGUG against LRCH1: 0.758; for AUCGCUAAGACGGUGAUCC against EIF4ENIF1: -0.0436. The same measure for UCAUUGAGAAUUCUCCGGG against NENF: 2.29. Turning to UACAGCAUCGUCUUCUACC against TMEM246, the seed-corrected z-score is 0.565. The same measure for AAUGAAGGAACCAUUGCCC against IL18BP: 1.21; for UGGUCUUCACAUUAGAUGC against NUTM1: -2.03; for AAAGGAAAAACCUAUUUUC against LOC728254: 0.573. In turn, AUGAGUACAGACAAGGUCC against DRD1 had a seed-corrected z-score of -0.626. For UGACUGUUGCUCCACUUCC against SH2D3A the value was -0.425; for UUUAUGACCUCAUUAAGUC against LHCGR, 0.284. The same measure for UUUAGAGGGACUCUUGUUU against HMGA2: -1.74; for UCAAACACGAUGGAGGUCC against SLC29A4: -0.131. The same measure for UUCCUUCCUCGUUCAUUGC against KGFLP1: -2.1; for AAAUAUAUCUCUUGGAUCU against LRRC75A-AS1: 0.788; for UGCAGUACUGAAGAUAACG against EOGT: -1.09. AACCUUUAACUUGUGCUCC against ELAC2: the seed-corrected z-score was determined as 0.641. For AACCUGUAUGCAUCAACUG against BMS1P11 the value was 2.32; for AUAGUGCUCAUGAACAUGG against OR7G1, 0.135. For UUAAAGACUUCAUAAAAGC against SLC25A3 the value was -0.603. For UUCUUCAUUCCUGCUAGGC against EEF1B2P5 the value was -0.108; for AAAGUUGCAGUUGGUCUCC against ZACN, -3.49.

UGAACAUACAUCUUGAAUC against SRP19 yielded a seed-corrected z-score of 0.739.

The sequence UUAAUAACCUCAGAAAUGG against TCTEX1D1 came in with a seed-corrected z-score of 0.0567. The same measure for ACCGUGCCCAGCAUACAUC against LOC541473: -4.77.

For UUUGAUAACAGUUCACUGG against PLAG1, the seed-corrected z-score stood at 1.2. The same measure for AUAUUGUUUAGCUCCACGG against MASP1: 0.285. Sequence UUUCGUUUGAGAAAUGCGC against MED23 showed a seed-corrected z-score of 0.711. UAGAAAUCUACAAUCUUGU against NR2C2AP yielded a seed-corrected z-score of -0.785.

The sequence AAGUUGGUGAUUAAUCUCC against DERL2 returned a seed-corrected z-score of -0.311.

UUCAGUAGAAGUUUCAUCU against POLR2H had a seed-corrected z-score of -3.55.

As to UUCUGACUGAGAGCUAUGG against BNIP3L, the seed-corrected z-score came to -0.338. As for UCCUUGUCGACAACGAGUG against GAPVD1, the seed-corrected z-score was -3.68.
